Screen size: about 7,900 compounds; about 400 (5.1%) showed an effect of 50% or more. What follows is part of a selection rich in strong results, with near analogues and random picks from the rest.

From publication PMC9574860, “Chemical Toolkit for PARK7: Potent, Selective, and High-Throughput” (Journal of Medicinal Chemistry, 2022) come the findings set out here.

Sequence of Parkinson's disease protein 7 (PARK7/DJ1) (Q99497 whole entry, looked up, the tested form may be a part): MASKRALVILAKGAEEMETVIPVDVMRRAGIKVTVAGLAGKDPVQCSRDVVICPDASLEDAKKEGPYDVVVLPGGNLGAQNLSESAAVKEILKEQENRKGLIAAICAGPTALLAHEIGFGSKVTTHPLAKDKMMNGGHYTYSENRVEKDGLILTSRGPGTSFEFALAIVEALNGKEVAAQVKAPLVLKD

In the experiment the target is Parkinson's disease protein 7 (PARK7/DJ1) (human, UniProt Q99497). The experiment in a line: primary screen, percent inhibition; read as competition with a fluorescent probe by fluorescence polarization; higher = more effect of the substance. As to conditions: 100 µM. The gist of the method:
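Covalent fragments at 100 μM final were incubated 2 h with 0.2 μM PARK7, then 20 nM probe JYQ-107 added for a further 2 h. Fluorescence polarization read at 480/520 nm; relative FP loss versus reference controls gave remaining enzyme activity.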
For `CCc1noc(CC)c1CNCc1ccccc1B(O)O`, the Inhibition % came to 2.29%.
Regarding `O=S1(=O)C=CC(c2ccccc2)C1` (centres unmarked), the Inhibition % was determined as 12.1%.
With `C=CC(=O)N1C[C@@]2(C)CS(=O)(=O)C[C@@]2(C)C1` the figure was 5.67%.
For the compound `C=CC(=O)NCCN1C(=O)Cc2ccccc21`, the Inhibition % came out at 11%.
With `N#CC(=Cc1ccccc1OCC(F)(F)F)C(N)=O` the figure was 22.7%; with `C=C(C(=O)O)c1ccccc1F`, 3.02%.
With `Cc1nn(C)c(Cl)c1Cn1c(-c2ccccc2)noc1=O`, the Inhibition % was 3.8%.
With `O=C(CCl)Nc1cccc(I)c1` the figure was 41%.
Regarding `O=C(CCl)Nc1ccc2[nH]c(=O)[nH]c2c1`, the Inhibition % came to 34.3%.
Turning to `O=C(Nc1ccc(CNC(=O)n2ccnc2)cc1)C1CC1`, the Inhibition % is on record as 92.1%.
With `O=C(O)c1ccc(S(=O)(=O)F)c(Cl)c1` the figure was 94.7%; with `CC1CC1C(=O)N1CCC(CS(=O)(=O)F)CC1` (centres unmarked), 25.9%.
On to `C=CC(=O)NC1CC(OCC)C12CCCCC2` (centres unmarked), for which the Inhibition % was 4.59%.
With `O=C(CCl)NCc1ccc(N2CCOCC2)c(F)c1` the figure was 10.8%; with `Cc1ccc(C=C(C#N)S(C)(=O)=O)s1`, 6.48%.
As to `O=C(NCCC(=O)N1CCCCC1)c1cc(S(=O)(=O)F)c[nH]1`, the Inhibition % worked out at 5.43%.
With `CC(c1ccc(Cl)cc1)N(C)C(=O)CCl` (centres unmarked) the figure was 98%.
With `Cc1cnc(S(=O)(=O)F)nc1` the figure was 33.7%; with `Cc1cc(C(=O)Cn2cnc(C#N)n2)c(C)n1C(C)C`, 11.7%.
For `CC(C)N(C)C(=O)CCc1ccc(S(=O)(=O)F)cc1`, the Inhibition % is listed as 4.68%.
As to `N#CSc1ccc(NC(=O)CCl)c(Cl)c1`, the Inhibition % stood at 55.8%.
As to `N#CC1(CCCl)CCCCC1`, the Inhibition % is 3.15%.
On to `Cc1ccc(NS(=O)(=O)CCCS(=O)(=O)F)nc1`, for which the Inhibition % is given as 80.1%.
Consider `COc1ccc(C2=CCN(C(=O)CCl)CC2)cc1`, for which the Inhibition % worked out at 78.7%.
As for `C=CC(=O)N1CCC(c2ncc(C)s2)CC1`, the Inhibition % is listed as 1.87%.
In the case of `CN1C(=O)CCc2cc(C(=O)CCl)ccc21`, the Inhibition % is reported as 19.5%.
Regarding `OB(O)C1=CCN(Cc2ccnn2-c2ccncc2)CC1`, the Inhibition % stood at 61.3%.
As to `C=CC(=O)N1CCOCC1CC` (centres unmarked), the Inhibition % was 7.47%.
In the case of `C=CC(=O)Nc1ccc(OC)c(F)c1`, the Inhibition % turned out to be 4.48%.
With `Cc1csc(C(C#N)=Cc2cccc3c2OCCCO3)n1` the figure was 1.3%.
Take `C=CC(=O)NC(NC(=O)C=C)c1ccccc1F`: the Inhibition % worked out at 14.4%.
Turning to `CCOc1cc(C)c(C(C)C)cc1S(=O)(=O)n1ccnc1`, the Inhibition % was 6.3%.
With `Cc1cccc(NC(=O)CCl)c1`, the Inhibition % amounted to 8.99%.
As to `Cc1ccc(C=CS(=O)(=O)NCC(=O)O)cc1`, the Inhibition % turned out to be 81.7%.
For the compound `Cc1ccc(-n2cc(SC(=O)N(C)C)cn2)cc1`, the Inhibition % is on record as 6.2%.
As to `Cc1ccccc1CCNC(=O)n1ccnc1`, the Inhibition % is 101%.
In the case of `C=CC(=O)NCCN1C(=O)CNC1=O`, the Inhibition % is listed as 12.9%.
For the compound `O=C(N[C@H]1CC[C@@H](CS(=O)(=O)F)C1)C1CCOCC1` (racemic), the Inhibition % was found to be 77.4%.
In the case of `O=C(CCl)N1CCN(S(=O)(=O)c2ccccc2)CC1`, the Inhibition % was 8.48%.
Consider `COc1ccc(CS)c(OC)c1`, for which the Inhibition % is recorded as 5.78%.
With `O=C(Cc1cccc(C(F)F)c1)Nc1cccc(S(=O)(=O)F)c1` the figure was 52%; with `O=C(CCCl)N1CCc2ccccc21`, 3.9%; with `O=C(CCl)NCCc1ccc2c(c1)OCCO2`, 47.9%.
Regarding `O=S(=O)(F)c1ccc2[nH]ncc2c1`, the Inhibition % was 53%.
With `C=CC(=O)NC1CCCc2c1cnn2CC` (centres unmarked) the figure was 8.99%; with `O=C(CCl)Nc1ccc(N2CCCC2)cc1`, 7.34%.
Consider `Cc1ccccc1CC(=O)NNC(=O)CCl`, for which the Inhibition % was determined as 24%.
In the case of `CS(=O)(=O)c1ccc(OCCCl)cc1`, the Inhibition % was determined as 4.09%.
With `NC(=O)Cc1cc(=O)[nH]c(S)n1` the figure was 52.6%.
`COc1ccccc1C(C)N(C)C(=O)CCl` (centres unmarked): the Inhibition % is given as 31.5%.
As to `Cc1ccc(B2OC(C)(C)C(C)(C)O2)cc1[N+](=O)[O-]`, the Inhibition % was 3.85%.
In the case of `N#Cc1ccc(C(=O)O)[nH]1`, the Inhibition % is listed as 7.43%.
On to `COc1ccc(C)cc1S(=O)(=O)Oc1ccccn1`, for which the Inhibition % is 17%.
As to `O=C(CCl)NCc1ccc2c(c1)OCO2`, the Inhibition % worked out at 14%.
With `C=CC(=O)N1CCOCC1c1cccc(F)c1` (centres unmarked) the figure was 2.96%.
`CS(=O)(=O)n1cc(N)cn1`: the Inhibition % came to 10.7%.
`CN(C)Cc1ccc(B2OC(C)(C)C(C)(C)O2)s1`: the Inhibition % is 5.59%.
With `O=C1CC2(CCN(Cc3ccc(Cl)cc3Cl)CC2)N1` the figure was -1.16%; with `O=C(CCl)NC(=O)Nc1ccc2c(c1)OCO2`, 1.46%; with `COCCNC(=O)C(C#N)=Cc1c(Cl)cccc1Cl`, 2.17%.
With `CN(CCOc1ccc(Cl)cc1)C(=O)CCl` the figure was 63.6%.
Regarding `Cc1nc(S)c(C#N)cc1C(=O)Nc1ccccc1`, the Inhibition % is 10.1%.
On to `COc1ccc(NS(=O)(=O)c2ccc(S(=O)(=O)F)cc2)cn1`, for which the Inhibition % was found to be 100%.
As to `Cc1cc(CNC(=O)CCl)ccc1F`, the Inhibition % is 18%.
Take `CCOc1ccc(S(=O)(=O)n2nc(C)cc2C)cc1`: the Inhibition % is listed as 3.86%.
With `CC(NC(=O)CCl)c1cccs1` (centres unmarked) the figure was 9.37%; with `ClCCCn1cccn1`, 5.21%.
`C=CC(=O)NC1CCc2nnc(CC)n2C1` (centres unmarked): the Inhibition % is given as 7.66%.
For the compound `C=CC(=O)N1CC(c2ccccc2)C1`, the Inhibition % is 12.4%.
On to `O=C(CCl)Nc1cccc(Oc2ccccc2)c1`, for which the Inhibition % is 55.6%.
With `CC(=O)c1oc2ccccc2c1NC(=O)CCl` the figure was 9.9%.
Regarding `N#Cc1nc(C2CC2)n[nH]1`, the Inhibition % was 2.55%.
`C=CC(=O)N(CC)C1CCS(=O)(=O)C1` (centres unmarked): the Inhibition % is recorded as -4.06%.
For the compound `CCN(Cc1ccc(OC)c(F)c1)C(=O)CCl`, the Inhibition % stood at 10%.
In the case of `C=CC(=O)N1CCC(CNC(C)=O)CC1`, the Inhibition % came to 25%.
Turning to `C=CC(=O)N1CCN(C(=O)OCC(C)C)CC1`, the Inhibition % turned out to be 11.5%.
As for `N#CC1(NS(=O)(=O)c2ccc(S(=O)(=O)F)cc2)CCC1`, the Inhibition % is reported as 31.4%.
Turning to `Cc1conc1NS(=O)(=O)c1cccc(S(=O)(=O)F)c1`, the Inhibition % is 99%.
For the compound `CS(=O)C1(CNC(=O)c2cccc(S(=O)(=O)F)c2)CCC1` (centres unmarked), the Inhibition % is 97.3%.
As for `C=CC(=O)N1CCS(=O)(=O)c2ccccc2C1`, the Inhibition % is recorded as 7.33%.
With `CC1CC1C(=O)N1CCC(S(=O)(=O)F)CC1` (centres unmarked) the figure was 72.2%; with `C=CC(=O)NCc1cc2n(n1)CCC2`, 10.7%; with `C=CC(=O)N1CCC(c2ccnn2C)CC1`, 4.28%.
For the compound `O=C1OCCC1Sc1ncnc2sccc12` (centres unmarked), the Inhibition % came out at 6.21%.
Turning to `CN(C(=O)CCl)C1CCCCC1`, the Inhibition % is recorded as 92.5%.
On to `C=CC(=O)N1CCCC(c2n[nH]c(=O)o2)C1` (centres unmarked), for which the Inhibition % was determined as 1.49%.
With `Cc1cc(C(=O)CCl)c(C)n1-c1ccccn1` the figure was 71.3%; with `O=C(CCl)N1CCCc2ccccc21`, 69.2%; with `CN1C(=O)C(C#N)=C(N)C12CCCC2`, 9%.
Turning to `CC(C)(C)OC(=O)N[C@@H]1CC[C@H](CS(=O)(=O)F)C1` (racemic), the Inhibition % is 87.2%.
For the compound `N#Cc1ncn(CCCOc2ccc(Cl)cc2)n1`, the Inhibition % was found to be 9.73%.
With `Cl.NCC1OB(O)c2ccccc21` (centres unmarked) the figure was 3.67%; with `CCc1nccn1S(=O)(=O)c1cc(C)c(OC)cc1C`, 7.23%; with `OC1(C2CO2)CCOCC1` (centres unmarked), 7.63%.
On to `Cc1ccc(S(=O)(=O)F)c2c1NCCC2`, for which the Inhibition % is 4.21%.
Consider `O=C(CCl)Nc1ccc2c(c1)C(=O)c1ccccc1C2=O`, for which the Inhibition % was 2.08%.
Turning to `O=C(CCl)NCCc1ccc(F)cc1`, the Inhibition % is 26.6%.
With `Cc1cccc(C)c1N1C(=O)CN=C1S` the figure was 1.33%.
In the case of `N#Cc1cccc(N2CC(O)CC2c2ccccc2)n1` (centres unmarked), the Inhibition % is 96.9%.
In the case of `O=S(=O)(Oc1ccccc1C(F)(F)F)c1c[nH]cn1`, the Inhibition % is 10.4%.
Regarding `COc1cncc(C#N)n1`, the Inhibition % worked out at 9.79%.
